Data on nine compounds can be found in PubChem BioAssay (NCI).

Some test systems named below: SK-MEL-2 melanoma; EKVX NSCLC; SN12C renal; UO-31 renal; TK-10 renal; ACHN renal; CAKI-1 renal; A498 renal; CCRF-CEM leukemia; MOLT-4 leukemia; SR leukemia; OVCAR-8 ovarian; OVCAR-5 ovarian; OVCAR-4 ovarian; SK-OV-3 ovarian; IGROV1 ovarian; HS 578T breast; NCI/ADR-RES ovarian; OVCAR-3 ovarian; RPMI-8226 leukemia.
What all share (experiment): NCI-60 one-dose screen, 48 h (100 = growth as untreated, 0 = no growth, -100 = all killed)
What all share (conditions): 10 µM unless noted

Each structure is given as a SMILES string. Compounds without any hit were thinned out: in the full panel of roughly 83,000, 20% have a hit.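 Testing used 96-well plates and a 48-hour single-concentration exposure. Example: -40 means 40% of the starting cells died.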 Values without a mark were called inactive. Calls of active or inactive are those of the source. How the source made its calls: active means growth percent below 10; inactive means the rest.

For the compound `CN1CCN(C2=C(Cl)C(=O)c3ccccc3C2=O)CC1`, the growth with SK-MEL-2 melanoma was 45.8%; with EKVX NSCLC, 89.3%; in the experiment with SN12C renal it was 79.1%; with UO-31 renal, 75.4%; in the experiment with TK-10 renal it was 93.5%; in the experiment with ACHN renal, 82.9%. Further, the growth is 77% in the experiment with CAKI-1 renal; 88.6% in the experiment on A498 renal; 75.5% in the experiment with CCRF-CEM leukemia; 79.7% with MOLT-4 leukemia; 24.3% in the experiment on SR leukemia; 67.1% with OVCAR-8 ovarian. Besides, the growth was 119% with OVCAR-5 ovarian; 84% in the experiment on OVCAR-4 ovarian; 102% with SK-OV-3 ovarian; 60.7% in the experiment with IGROV1 ovarian; 27.8% with HS 578T breast; 69.8% in the experiment with NCI/ADR-RES ovarian.
Take `CCOC(=O)c1sc(-c2ccc(OS(=O)(=O)c3ccc(C(C)(C)C)cc3)c(C=O)c2)nc1C`: the growth in the experiment with SK-MEL-2 melanoma is 72.7%; with EKVX NSCLC it was 40.2%; in the experiment with SN12C renal, 32.1%; with UO-31 renal it was 29.9%; with TK-10 renal it was 55.8%; in the experiment with ACHN renal, 26.6%. The growth in the experiment with CAKI-1 renal is 20.5%; in the experiment with A498 renal, 57%; in the experiment with CCRF-CEM leukemia, 29.9%; with MOLT-4 leukemia, 20.5%; in the experiment with SR leukemia it was 14.5%; in the experiment on OVCAR-8 ovarian, 38.2%. The growth is 64.3% with OVCAR-5 ovarian; 39.2% in the experiment on OVCAR-4 ovarian; 85.5% in the experiment on SK-OV-3 ovarian; 32% in the experiment with IGROV1 ovarian; 30% in the experiment with OVCAR-3 ovarian; 52.9% in the experiment on HS 578T breast. In the experiment on NCI/ADR-RES ovarian, the growth is 32.4%.
Take `CCC(O)(C(c1ccccc1)c1ccccn1)C(c1ccccc1)c1ccccn1` (stereo unspecified): the growth in the experiment on SK-MEL-2 melanoma is 97.5%; with EKVX NSCLC, 97.7%; in the experiment with SN12C renal, 110%; in the experiment with UO-31 renal, 84.3%; in the experiment on TK-10 renal, 107%; with ACHN renal, 95.2%. Also, the growth with CAKI-1 renal was 90.3%; in the experiment with A498 renal it was 96.7%; in the experiment with CCRF-CEM leukemia, 114%; in the experiment with MOLT-4 leukemia it was 87%; with SR leukemia, 83.8%; with OVCAR-5 ovarian, 96.4%. Besides, the growth with OVCAR-4 ovarian was 107%; with SK-OV-3 ovarian, 94.8%; in the experiment on IGROV1 ovarian, 101%; in the experiment with OVCAR-3 ovarian it was 102%; with NCI/ADR-RES ovarian, 109%.
On to `COc1ccc(-n2sc(=O)n(Cc3ccc(COC(=O)C(C)c4ccc(CC(C)C)cc4)cc3)c2=O)cc1` (stereo unspecified), for which the growth with SK-MEL-2 melanoma is 89.7%; in the experiment on EKVX NSCLC, 77.4%; in the experiment with SN12C renal, 23.4%; in the experiment on UO-31 renal it was -6.91% (active); in the experiment on TK-10 renal it was 10.1%; in the experiment with ACHN renal it was -44.4% (active). Besides, the growth in the experiment with CAKI-1 renal was 30.9%; in the experiment on A498 renal it was 83.3%; in the experiment with CCRF-CEM leukemia, -22.2% (active); in the experiment on MOLT-4 leukemia, -18.3% (active); in the experiment on SR leukemia it was -27.4% (active); in the experiment on OVCAR-8 ovarian, 50.1%. In addition, the growth in the experiment with OVCAR-5 ovarian was 63.6%; in the experiment with OVCAR-4 ovarian, 18.3%; in the experiment with SK-OV-3 ovarian, 96.1%; with IGROV1 ovarian, 42.5%; with OVCAR-3 ovarian, -67.3% (active); in the experiment with HS 578T breast, 77.8%. Besides, the growth with NCI/ADR-RES ovarian was 76.7%.
As to `C=CC(=O)Nc1cccc(C)c1Nc1cc(-c2cccnc2Cc2c(C)c(OC)cc(OC)c2C)ncn1`, the growth in the experiment on SK-MEL-2 melanoma was -29% (active); in the experiment with EKVX NSCLC, 82.1%; in the experiment with SN12C renal, 30.1%; in the experiment on UO-31 renal it was 51%; in the experiment with TK-10 renal, -8.59% (active); with ACHN renal it was 29.7%. Also, the growth in the experiment on CAKI-1 renal is 36.4%; with A498 renal, -4.92% (active); with CCRF-CEM leukemia it was -0.444% (active); in the experiment with MOLT-4 leukemia it was -7.26% (active); in the experiment with RPMI-8226 leukemia, -24.1% (active); in the experiment with OVCAR-8 ovarian, 3.17% (active). For the same compound, the growth is 57.5% in the experiment with OVCAR-5 ovarian; 41.9% in the experiment with OVCAR-4 ovarian; 28.7% with SK-OV-3 ovarian; 42.6% in the experiment with IGROV1 ovarian; 0.807% (active) with OVCAR-3 ovarian; 29.6% with HS 578T breast. Moreover, in the experiment on NCI/ADR-RES ovarian, the growth was 35.3%.
For the compound `CCCCOc1nc2ccc(Cl)cc2cc1/C=C/C(=O)/C=C1/CC(c2cc3cc(Cl)ccc3nc2OCCCC)Nc2ccccc2N1` (stereo unspecified), the growth is 102% in the experiment on SK-MEL-2 melanoma; 78.6% with EKVX NSCLC; 91.8% in the experiment on SN12C renal; 77.4% in the experiment on UO-31 renal; 113% in the experiment on TK-10 renal; 92.7% in the experiment with ACHN renal. Further, the growth is 81.9% in the experiment with CAKI-1 renal; 102% in the experiment on A498 renal; 101% in the experiment with CCRF-CEM leukemia; 100% in the experiment on MOLT-4 leukemia; 91.2% in the experiment with SR leukemia; 101% with OVCAR-8 ovarian. For the same compound, the growth in the experiment on OVCAR-5 ovarian was 93.8%; with OVCAR-4 ovarian it was 101%; with SK-OV-3 ovarian, 86.1%; with IGROV1 ovarian it was 67.2%; with OVCAR-3 ovarian it was 102%; in the experiment with HS 578T breast, 91.1%. For the same compound, the growth in the experiment on NCI/ADR-RES ovarian was 98.3%.
In the case of `C=C1C(=O)O[C@H]2[C@H]1CC/C(COC(=O)/C=C\C(=O)NCc1ccc(Cn3c(=O)sn(CCCI)c3=O)cc1)=C\CC[C@@]1(C)O[C@@H]21`, the growth was -64.4% (active) in the experiment on SK-MEL-2 melanoma; -58.8% (active) in the experiment with EKVX NSCLC; -90.8% (active) with SN12C renal; -100% (active) in the experiment on UO-31 renal; -79.3% (active) in the experiment on TK-10 renal; -100% (active) in the experiment with ACHN renal. Besides, the growth in the experiment on CAKI-1 renal was -78.6% (active); with A498 renal it was -17.6% (active); with CCRF-CEM leukemia, -21.1% (active); in the experiment with MOLT-4 leukemia, -30% (active); in the experiment on SR leukemia, -48% (active); in the experiment with OVCAR-5 ovarian, -83.9% (active). The growth with OVCAR-4 ovarian was -89.4% (active); in the experiment with SK-OV-3 ovarian it was 42.9%; with OVCAR-3 ovarian, -93% (active); in the experiment with HS 578T breast, -40.2% (active); in the experiment on NCI/ADR-RES ovarian, 1.52% (active).
Regarding `CC(=O)Nc1ccc(-c2cc3c(NCc4ccc(F)cc4)ncnc3s2)cc1`, the growth is 95.4% in the experiment with SK-MEL-2 melanoma; 67.5% with EKVX NSCLC; 72.6% with SN12C renal; 62.2% in the experiment on UO-31 renal; 70.5% in the experiment on TK-10 renal; 65.5% in the experiment with ACHN renal. Moreover, the growth is 61.6% with CAKI-1 renal; 61.9% in the experiment on A498 renal; 96.3% in the experiment with CCRF-CEM leukemia; 95.3% in the experiment with MOLT-4 leukemia; 77.2% in the experiment on SR leukemia; 26.9% in the experiment with OVCAR-8 ovarian. The growth with OVCAR-5 ovarian is 78.1%; with OVCAR-4 ovarian it was 44.5%; in the experiment on SK-OV-3 ovarian it was 69.5%; with IGROV1 ovarian, 61.1%; with OVCAR-3 ovarian, 81.6%; in the experiment on HS 578T breast, 70.3%. Also, the growth in the experiment with NCI/ADR-RES ovarian was 69.4%.
Take `CC(=O)Nc1ccc(C(=O)/C=C/c2ccccc2)cc1`: the growth with SK-MEL-2 melanoma is 78.2%; in the experiment on EKVX NSCLC, 95.2%; with SN12C renal, 77.2%; in the experiment on UO-31 renal, 51.8%; in the experiment on TK-10 renal, 82.1%; in the experiment with ACHN renal, 94.6%. Also, the growth with CAKI-1 renal is 88.2%; in the experiment with A498 renal, 74%; in the experiment on CCRF-CEM leukemia, 95.1%; in the experiment with MOLT-4 leukemia, 81.6%; in the experiment with SR leukemia, 49.6%; with OVCAR-8 ovarian, 75.1%. The growth in the experiment with OVCAR-5 ovarian was 94.6%; in the experiment with OVCAR-4 ovarian, 99.9%; in the experiment with SK-OV-3 ovarian, 105%; in the experiment with IGROV1 ovarian, 77%; in the experiment with OVCAR-3 ovarian it was 77.3%; in the experiment with HS 578T breast, 98.8%. In addition, the growth with NCI/ADR-RES ovarian is 94.2%.
